Experimental data reported in PubChem BioAssay (Tox21).
Records with an inconclusive call do not appear. The source made the active and inactive calls. Unless noted, calls come from the whole dose curve; as a rule, active = well fitted curve in the direction sought with a large enough effect in the repeat runs; inconclusive = weak or mixed curves; inactive = no such curve, though single readings can be large; an effect the other way counts as inactive or inconclusive.

Legend:
[1] = target: Progesterone receptor (Homo sapiens) (UniProt P06401); assay: qHTS assay to identify small molecule agonists of the progesterone receptor (PR) signaling pathway (AID 1346784; calls by dose curve; note: nearly all actives have a fitted effect of over 30% in size)
Chain of Progesterone receptor (Homo sapiens) (P06401 whole entry, looked up): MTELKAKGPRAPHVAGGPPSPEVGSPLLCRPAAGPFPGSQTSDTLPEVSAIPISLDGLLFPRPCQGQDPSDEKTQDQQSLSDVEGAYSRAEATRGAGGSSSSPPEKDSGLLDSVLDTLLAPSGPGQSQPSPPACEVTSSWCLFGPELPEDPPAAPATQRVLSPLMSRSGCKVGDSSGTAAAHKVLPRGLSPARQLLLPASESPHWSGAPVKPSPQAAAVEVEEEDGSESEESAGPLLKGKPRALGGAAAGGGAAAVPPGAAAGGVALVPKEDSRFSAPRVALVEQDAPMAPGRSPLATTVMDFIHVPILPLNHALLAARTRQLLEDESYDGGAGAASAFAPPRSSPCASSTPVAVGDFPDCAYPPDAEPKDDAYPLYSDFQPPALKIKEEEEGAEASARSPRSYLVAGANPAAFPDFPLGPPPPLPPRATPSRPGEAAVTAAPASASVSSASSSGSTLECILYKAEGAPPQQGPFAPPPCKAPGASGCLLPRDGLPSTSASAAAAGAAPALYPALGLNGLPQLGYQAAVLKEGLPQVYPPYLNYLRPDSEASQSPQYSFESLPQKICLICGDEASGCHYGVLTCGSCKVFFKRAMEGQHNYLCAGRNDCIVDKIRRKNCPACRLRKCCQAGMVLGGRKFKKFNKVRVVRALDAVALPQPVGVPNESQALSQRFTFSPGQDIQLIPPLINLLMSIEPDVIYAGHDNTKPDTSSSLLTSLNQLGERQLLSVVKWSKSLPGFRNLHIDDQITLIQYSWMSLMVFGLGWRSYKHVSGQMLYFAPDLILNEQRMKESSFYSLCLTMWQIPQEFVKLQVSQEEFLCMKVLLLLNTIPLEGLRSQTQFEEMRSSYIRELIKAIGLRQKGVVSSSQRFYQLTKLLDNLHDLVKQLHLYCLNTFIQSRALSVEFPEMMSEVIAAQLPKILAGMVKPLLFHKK
Outline: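 Beta-lactamase reporter read-out: after 16 hr compound treatment at 37C and a further 2 hr at room temperature with LiveBLAzer B/G FRET substrate, fluorescence was measured in PR-UAS-bla HEK 293T cells grown in 2% charcoal-stripped serum.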

[2] = target: Progesterone receptor (Homo sapiens) (UniProt P06401); assay: qHTS assay to identify small molecule antagonists of the progesterone receptor (PR) signaling pathway (AID 1346795; active = well fitted inhibition curve with a large enough effect in the signal ratio in the repeat runs, not every such curve was filed as active; the % refers to the signal ratio)
Outline: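 Read-out is fluorescence from the LiveBLAzer B/G FRET substrate, cleaved by a UAS-controlled beta-lactamase in PR-UAS-bla HEK293T cells after 16 hr exposure to compound plus 1 nM promegestone (final), followed by 2 hr at room temperature.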

[3] = qHTS assay to identify small molecule agonists of the progesterone receptor (PR) signaling pathway - cell viability counter screen (AID 1346799; calls by dose curve; note: nearly all actives have a fitted effect of over 45% in size; note: potency is the fitted concentration of half-maximal effect)
Outline: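 Luminescence from CellTiter-Glo, added after the beta-lactamase FRET read in the same wells, gave cytotoxicity in PR-UAS-bla HEK293T cells treated with compounds for 16 hr at 37C.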

[4] = qHTS assay to identify small molecule antagonists of the TGF-beta/Smad signaling pathway - cell viability counter screen (AID 1346824); note: nearly all actives have a fitted effect of over 50% in size
Outline: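 Cytotoxicity counter-screen run in the same wells as the beta-lactamase Smad reporter read: CellTiter-Glo luminescence after 30 min at room temperature. HEK 293T SBE-bla cells had 5 hr compound exposure at 37 C with TGF-beta1 (0.25 ng/mL stock).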

[5] = qHTS assay to identify small molecule agonists of the TGF-beta/Smad signaling pathway - cell viability counter screen (AID 1346829); note: top concentration of the series differs between compounds; nearly all actives have a fitted effect of over 45% in size
Outline: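 After overnight seating at 37 C and 5% CO2, reporter cells got compounds for 5 hr and FRET substrate for 2 hr; cell viability then came from CellTiter-Glo luminescence.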

[6] = qHTS assay to identify small molecule agonists of the TGF-beta/Smad signaling pathway (AID 1346859; active = well fitted activation curve with a large enough effect in the signal ratio in the repeat runs, not every such curve was filed as active; the % refers to the signal ratio; note: series mostly up to about 77 µM)
Outline: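 SBE-bla HEK 293T, 4,000 cells/well, plated o/n; cpd in DMSO, 5 hr, 37 C/5% CO2; B/G FRET substrate 2 hr RT; ex 405, em 460/530 nm.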

[7] = target: Thyrotropin-releasing hormone receptor (Homo sapiens) (UniProt P34981); assay: qHTS assay to identify small molecule agonists of the thyrotropin-releasing hormone receptor (TRHR) signaling pathway (AID 1346891; calls by dose curve; note: series mostly up to about 58 µM)
Chain of Thyrotropin-releasing hormone receptor (Homo sapiens) (P34981 whole entry, looked up): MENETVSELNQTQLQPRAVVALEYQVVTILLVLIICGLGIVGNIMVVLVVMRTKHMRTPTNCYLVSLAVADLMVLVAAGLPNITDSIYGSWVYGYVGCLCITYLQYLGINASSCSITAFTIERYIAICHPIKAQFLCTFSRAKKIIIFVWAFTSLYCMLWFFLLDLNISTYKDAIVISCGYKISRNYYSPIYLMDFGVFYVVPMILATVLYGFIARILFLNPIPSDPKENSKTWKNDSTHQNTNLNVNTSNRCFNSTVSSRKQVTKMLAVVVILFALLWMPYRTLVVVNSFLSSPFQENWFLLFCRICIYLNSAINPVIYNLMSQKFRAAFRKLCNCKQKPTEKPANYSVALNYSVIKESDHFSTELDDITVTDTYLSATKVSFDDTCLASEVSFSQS
Outline: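 Intracellular calcium rise, read as fluorescence every second for 3 min, served as the agonist signal in dye-loaded HEK293 cells expressing TRHR; each compound ran at 15 concentrations in triplicate.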

[8] = Human pregnane X receptor (PXR) small molecule agonists, qHTS cell viability counter screen (AID 1346977); note: nearly all actives have a fitted effect of over 50% in size; note: potency is the fitted concentration of half-maximal effect
Outline: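 PXR-Luc HepG2, 2,000 cells/well, 5% charcoal-stripped FBS; 5hr settle; cpd 24hr, 37C/5% CO2; CellTiter-Fluor at 23hr, read 1hr later (fluorescence).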

[9] = target: Thyrotropin-releasing hormone receptor (Homo sapiens) (UniProt P34981); assay: qHTS assay to identify small molecule antagonists of the thyrotropin-releasing hormone receptor (TRHR) signaling pathway (AID 1346877; active = well fitted inhibition curve with a large enough effect in the repeat runs, not every such curve was filed as active; note: series mostly up to about 51 µM)
Outline: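 TRHR-expressing HEK293 cells were seeded, cultured 18 h at 37 °C, then loaded with calcium dye for 2 h. Compounds were pre-incubated 5 min at room temperature before 1 nM TRH (final) was added, and kinetic fluorescence was recorded for 3 min.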

Measured: Potency

O=C1c2cccc(O)c2C(=O)c2c(O)cc(CO)cc21
inactive: [1] | [2] | [3] | [4] | [5] | [6] | [7]
active: [8] 38.6 µM

CC(C)(C)C1CCCCC1O (centres undefined)
inactive: [1] | [2] | [3] | [4] | [5] | [6] | [8]

O=C(O)C1CCC(C(=O)O)CC1 (centres undefined)
inactive: [1] | [2] | [3] | [5] | [6] | [9] | [7] | [8]

Nc1nc(N)c(-c2ccccc2)s1
inactive: [1] | [2] | [3] | [4] | [5] | [6] | [8]

CCCCCOC(=O)COc1cc(N2C(=O)C3=C(CCCC3)C2=O)c(F)cc1Cl
inactive: [1] | [2] | [3] | [4] | [5] | [6]

Cc1ccc(C(N)=O)cc1N
inactive: [1] | [2] | [3] | [4] | [5] | [6] | [8]

CC[C@@H]1C[C@H](N(Cc2cc(C(F)(F)F)cc(C(F)(F)F)c2)C(C)=O)c2cc(C(F)(F)F)ccc2N1C(=O)OC(C)C
inactive: [1] | [2] | [3] | [4] | [5] | [6] | [7] | [8]

C1=Cc2ccccc2C1
inactive: [1] | [2] | [3] | [4] | [5] | [6] | [9] | [7] | [8]

CN(c1nccc(=O)[nH]1)C1CCN(c2nc3ccccc3n2Cc2ccc(F)cc2)CC1
inactive: [1] | [2] | [3] | [4] | [5] | [6] | [9] | [7] | [8]

CCCCc1cc2ccccc2c(OCCN(C)C)n1
inactive: [1] | [3] | [4] | [5] | [6] | [9] | [7]

CN1CCC(=C2c3ccccc3CCc3sccc32)CC1
inactive: [1] | [4] | [5] | [6]
active: [3] 15 µM

Cc1ccc2c(ccc3ccccc32)c1
inactive: [1] | [3] | [4] | [5] | [6] | [9] | [7] | [8]
